In PubChem BioAssay AID720723 (Molecular Libraries Program, Specialized Chemistry Center, …, 2013) one finds IC50 data, which are given here for 25 compounds.

Each structure is given as a SMILES string. A number with no mark means an inactive call. Calls of active or inactive are those of the source. Cut-off not given; nearly all actives show IC50 up to about 87 µM.

This assay in a line: rhodamine 123 fluorescence quenching, dose response, artefact control for mitochondrial permeability transition pore inhibitor project, biochemical, dry powder samples (AID 720723). Particulars: Rhodamine 123 fluorescence quenching counterscreen, cell-free. (The purpose of a counterscreen is to sort out artefacts and off-target activity.)
Broadly, the IC50 is the midpoint of a concentration-inhibition curve. With `Cc1cc(C)c2nc(N(CCCN(C)C)C(=O)c3ccc(S(=O)(=O)N4CCCCCC4)cc3)sc2c1`, the IC50 is 20.9 µM (active). As to `N=c1sccn1CC(=O)Nc1cccc(Oc2ccccc2)c1`, the IC50 was 54.4 µM (active). `CNCCC=C1c2ccccc2CCc2ccccc21`: the IC50 was above 100 µM. On to `COc1ccc(Cl)cc1C(=O)Nc1ccc(CN2CCCCC2)cc1`, for which the IC50 is 85.9 µM (active). For `COc1cc(NC(=O)c2cc(-c3cccc(O)c3)on2)cc(OC)c1OC` the value was above 100 µM; for `COc1cc(CNCCO)cc(Cl)c1OCc1ccccc1Cl`, 31.5 µM (active). Regarding `Cc1ccc2nc(N(CCN(C)C)C(=O)/C=C/c3cccs3)sc2c1`, the IC50 was above 100 µM. For `C=CCNCCOCCOc1ccc(Cl)cc1C(C)(C)C` the value was 21.9 µM (active). Take `Cc1ccc2nc(N(CCCN(C)C)C(=O)CCc3ccccc3)sc2c1`: the IC50 is 34.1 µM (active). Turning to `COCCCNCCCOc1ccc(Cl)cc1C(C)(C)C`, the IC50 is 42.3 µM (active). In the case of `N#Cc1c(NCCN)nc(-c2ccco2)c2c1CCCC2` it was 82.5 µM (active).

`CN(C)CCCN1c2ccccc2Sc2ccc(Cl)cc21`: the IC50 was above 100 µM. In the case of `COc1ccc(C)c2sc(N(CCCN(C)C)C(=O)CS(=O)(=O)c3ccc(F)cc3)nc12`, the IC50 is 87.8 µM (active). In the case of `CC1CCCN(CCC(=O)c2ccc(Br)cc2)C1` (stereo not given), the IC50 is 85.8 µM (active). As for `C=CCNCCOc1ccc(C(C)(C)c2ccccc2)cc1`, the half-inhibitory concentration (IC50) was 41.6 µM (active).

Regarding `CCN(CC)c1ccc(NC(=O)c2cc(Cl)ccc2OC)cc1`, the IC50 is 41.2 µM (active). For `CN1CCC[C@@H]1CCO[C@](C)(c1ccccc1)c1ccc(Cl)cc1`, the IC50 was 27.5 µM (active).

Regarding `CCN(CC)CCCN=Cc1c(O)n(Cc2ccccc2)c(=O)c2ccccc12`, the IC50 is above 100 µM. In the case of `O=C(CC1NCCc2ccccc21)Nc1ccc(Cl)cc1` (stereo not given), the IC50 is 82.4 µM (active). `Cc1cc(C)c2nc(N(CCCN(C)C)C(=O)C3=COCCO3)sc2c1`: the IC50 was above 101 µM. In the case of `COc1ccc(-n2cc(CNC3CCN(C)CC3)c(-c3cccc(F)c3)n2)cc1` it was above 100 µM; in that of `COC(=O)c1c(NC(=O)C2CCCCC2)sc2c1CC(C)(C)NC2(C)C`, 48.1 µM (active).

With `C=CCNCCCOc1ccc(C)cc1Br`, the IC50 was 69.6 µM (active). For `CCOC(=O)N1CCN(S(=O)(=O)c2ccc(C(=O)N(CCCN(C)C)c3nc4c(C)c(C)ccc4s3)cc2)CC1` the value was 56.8 µM (active); for `CC(C)(C)c1ccccc1OCCCCCNCCO`, 42.8 µM (active).
